Our source for the Potency values is PubChem BioAssay (NCATS).

Each structure is given as a SMILES string. Results filed as inconclusive are left out. Activity calls are given as the source filed them. Calls follow the shape of the dose curve; as a rule, active = well fitted cell-killing curve with a large enough effect; inconclusive = small, poorly fitted or top-dose-only effect, or effect the other way; inactive = no such curve, though single readings can be large or run the other way.
Potency is read from the fitted curve at half-maximal effect.

A short description of this test: Quantitative High-Throughput drug screen in 47 multiple myeloma cell lines against the NCATS MIPE library collection: KMS28BM_JCRB cell viability assay (AID 1919874). Also: nearly all actives have a fitted effect of over 35% in size. As to conditions: CellTiter-Glo ATP, 48 h; series mostly up to 45.8 µM. The method, boiled down:
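Viability after 48 h drug exposure was measured as ATP-dependent luminescence. Cells, 500 per well, sat at 37 °C under 5% CO2; DMSO wells set 100%, media-only wells 0%.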
(Cellular ATP, detected with luciferase, serves as a proxy for viable cell number.)
With `NC1(C(=O)N[C@@H](CCO)c2ccc(Cl)cc2)CCN(c2ncnc3[nH]ccc23)CC1`, the Potency was 0.372 µM (active).
In the case of `CCOC(=O)c1c(CSc2ccccc2)n(C)c2cc(Br)c(O)c(CN(C)C)c12`, the Potency is 14.8 µM (active).
Next, `C[C@H](c1ccc(F)cc1CCCC(=O)O)N(c1cc(F)ccc1F)S(=O)(=O)c1ccc(Cl)cc1`: 16.6 µM (active).
`COc1ccc2nc3cc(Cl)ccc3c(Nc3cc(CN4CCCC4)c(O)c(CN4CCCC4)c3)c2n1`: the Potency was 23.5 µM (active).
Consider `CCc1cccc(CC)c1NC(=O)N1Cc2[nH]nc(NC(=O)c3ccc(N4CCN(C)CC4)cc3)c2C1`, for which the Potency is 1.18 µM (active).
Next, `C[C@]12CCC3=C4CCC(=O)C=C4CC[C@@H]3[C@H]1CC[C@@]2(O)CC#N`: “inactive”; `C[C@]12CC[C@@H]3c4ccc(O)cc4CC[C@H]3[C@H]1[C@@H](O)[C@@H](O)[C@H]2O`: “inactive”.
In the case of `C[C@H]1COC2=C1C(=O)C(=O)c1c2ccc2c1CCCC2(C)C`, the Potency entry is “inactive”.
In the case of `CC1(COc2ccc3c(c2)ncn3-c2ccc3cccc(N4CCC(N)CC4)c3n2)COC1`, the Potency was 0.372 µM (active).
For the molecule `CCCCN(CCCC)CC(O)c1cc(Cl)cc2c1-c1ccc(Cl)cc1C2=Cc1ccc(Cl)cc1` (stereo not drawn), the Potency is 23.5 µM (active).
As for `C[C@@H](N)c1ccc(C(=O)Nc2ccnc3[nH]ccc23)cc1`, the figure is 23.5 µM (active).
As to `CCCCC(C)(C)[C@H](O)C=C[C@H]1[C@H](O)CC(=O)[C@H]1CC=CCCCC(=O)O`, the Potency entry is “inactive”.
Take `CCC[C@@H](NC(=O)[C@@H]1[C@H]2CCC[C@@H]2CN1C(=O)[C@@H](NC(=O)[C@@H](NC(=O)c1cnccn1)C1CCCCC1)C(C)(C)C)C(=O)C(=O)NC1CC1`: the Potency was 18.7 µM (active).
